From PubChem BioAssay
Activity calls are given as the source filed them. Unless noted, the rule behind the calls is not given here.

Columns and labels:
[1] = HepG2 liver cancer cell viability effects, profiling panel, resazurin fluorescence, 24 h, PK04 Diversity Set (AID 1172); details: higher = more signal
[2] = basal S. cerevisiae growth modulation, no modifier, primary screen, OD600, strain BY4716, 24 h, basal condition (AID 1173); details: OD600, 24 h, higher = more signal, called active from +8 up or from −8 down
[3] = MM1S myeloma cell viability, profiling panel, resazurin fluorescence, basal, 24 h, PK04 Diversity Set (AID 1174); details: higher = more signal, called active from +8 up or from −8 down;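 note: MM1S multiple myeloma cell line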
[4] = molecular target: Dihydroorotate dehydrogenase (quinone), mitochondrial (Plasmodium falciparum (isolate 3D7)) (UniProt Q08210); experiment: PfDHODH enzyme inhibitors, primary screen, biochemical, C-terminal His tag, absorbance 600 nm (AID 1175); details: DCIP absorbance 600 nm, higher = more signal, called active from +8 up or from −8 down;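 note: recombinant parasite enzyme with a five histidine tag at its C terminus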
Sequence of Dihydroorotate dehydrogenase (quinone), mitochondrial (Plasmodium falciparum (isolate 3D7)) (Q08210 whole entry, looked up): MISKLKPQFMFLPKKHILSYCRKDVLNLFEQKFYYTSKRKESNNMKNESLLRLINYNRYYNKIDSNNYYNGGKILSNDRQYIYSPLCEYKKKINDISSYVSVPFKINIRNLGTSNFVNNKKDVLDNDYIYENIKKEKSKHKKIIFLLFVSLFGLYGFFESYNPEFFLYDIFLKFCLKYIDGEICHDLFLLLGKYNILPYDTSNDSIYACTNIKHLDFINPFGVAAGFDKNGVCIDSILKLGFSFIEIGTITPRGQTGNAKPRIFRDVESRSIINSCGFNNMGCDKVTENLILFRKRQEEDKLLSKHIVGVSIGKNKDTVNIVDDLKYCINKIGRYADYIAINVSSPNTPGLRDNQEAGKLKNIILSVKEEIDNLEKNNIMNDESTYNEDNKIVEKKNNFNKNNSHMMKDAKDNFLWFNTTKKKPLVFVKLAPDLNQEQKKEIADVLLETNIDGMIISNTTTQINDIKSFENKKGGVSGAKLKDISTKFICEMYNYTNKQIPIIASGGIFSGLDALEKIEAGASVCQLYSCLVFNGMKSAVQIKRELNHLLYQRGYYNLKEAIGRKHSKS

[5] = P. aeruginosa biofilm formation inhibitors, primary screen, strain PAO1, LB-PBS medium, absorbance 600 nm (AID 1176); details: P. aeruginosa PAO1 growth/biofilm, A600, 12 h; higher = more signal
[6] = S. cerevisiae RM11-1a growth modifiers, primary screen, strain RM11-1a, OD600, basal, 24 h (AID 1177); details: OD600, 24 h, higher = more signal, called active from +8 up or from −8 down;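 note: cultures grown under basal conditions with no added stressor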
[7] = E. coli acrAB mutant growth effects, primary screen, E. coli filamentation inducers, strain DRC39, OD650, 24 h (AID 1178); details: higher = more signal, called active from +8 up or from −8 down;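 note: growth measured as culture turbidity by optical density at 650 nm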
[8] = E. coli acrAB mutant growth effects, primary screen, E. coli filamentation inducers, strain DRC39, OD650, 48 h (AID 1179);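 note: screen aims at cell division blockers that make cells filament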; details: E. coli DRC39 delta-acrAB growth, higher = more signal, called active from +8 up or from −8 down
[9] = RPMI8226 myeloma cell viability, profiling panel, resazurin fluorescence, basal, 24 h, PK04 Diversity Set (AID 1180); details: higher = more signal;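 note: RPMI8826 multiple myeloma cell line at 5000 cells per well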
[10] = molecular target: E3 ubiquitin-protein ligase XIAP (Homo sapiens) (UniProt P98170); experiment: XIAP binders, primary screen, biophysical, small-molecule microarray, fluorescence 635 nm (AID 1181); details: small-molecule microarray binding, higher = more signal;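 note: score merges 667 nm emission and signal to noise over triplicate slides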
Sequence of E3 ubiquitin-protein ligase XIAP (Homo sapiens) (P98170 whole entry, looked up): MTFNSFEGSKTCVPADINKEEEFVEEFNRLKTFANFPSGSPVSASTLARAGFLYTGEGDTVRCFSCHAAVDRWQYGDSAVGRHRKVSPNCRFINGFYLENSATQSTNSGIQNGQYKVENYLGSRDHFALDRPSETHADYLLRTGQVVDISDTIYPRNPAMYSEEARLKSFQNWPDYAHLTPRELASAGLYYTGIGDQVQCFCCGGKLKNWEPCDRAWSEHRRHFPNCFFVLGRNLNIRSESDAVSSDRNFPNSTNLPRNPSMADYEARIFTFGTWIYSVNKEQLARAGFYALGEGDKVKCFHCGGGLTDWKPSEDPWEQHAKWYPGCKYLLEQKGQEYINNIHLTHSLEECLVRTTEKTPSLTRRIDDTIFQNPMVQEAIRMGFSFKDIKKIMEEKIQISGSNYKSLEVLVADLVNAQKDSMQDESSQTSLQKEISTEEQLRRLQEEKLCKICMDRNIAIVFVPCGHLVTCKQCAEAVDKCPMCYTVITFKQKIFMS

[11] = test system: XIP peptide (Xip251-270) binding; experiment: small-molecule binders of XIP peptide, primary screen, biochemical, small-molecule microarray, fluorescence 635/667 nm, 0.1 µg/mL protein (AID 1182); details: fluorescent protein binding, 635 nm, higher = more signal, called active from +8 up or from −8 down
[12] = test system: XIP peptide (Xip251-270); experiment: small-molecule binders of XIP peptide, primary screen, biochemical, small-molecule microarray, fluorescence 635/667 nm, 0.5 µg/mL protein (AID 1183); details: small-molecule microarray binding, fluorescence 635 nm; higher = more signal
[13] = Plasmodium falciparum growth inhibition, primary screen, strain 3D7, DAPI fluorescence, 100 nL (AID 1184);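 note: parasites grown inside human red blood cells in medium with human serum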; details: P. falciparum 3D7 growth, 3 d, higher = more signal
[14] = molecular target: Homeobox protein Hox-A13 (Mus musculus) (UniProt Q62424); experiment: inhibitors of HoxA13-DNA binding, primary screen, biochemical, fluorescence polarization, labeled oligonucleotide (AID 1185); details: 15 min, higher = more signal, called active from +8 up or from −8 down
Sequence of Homeobox protein Hox-A13 (Mus musculus) (Q62424 whole entry, looked up): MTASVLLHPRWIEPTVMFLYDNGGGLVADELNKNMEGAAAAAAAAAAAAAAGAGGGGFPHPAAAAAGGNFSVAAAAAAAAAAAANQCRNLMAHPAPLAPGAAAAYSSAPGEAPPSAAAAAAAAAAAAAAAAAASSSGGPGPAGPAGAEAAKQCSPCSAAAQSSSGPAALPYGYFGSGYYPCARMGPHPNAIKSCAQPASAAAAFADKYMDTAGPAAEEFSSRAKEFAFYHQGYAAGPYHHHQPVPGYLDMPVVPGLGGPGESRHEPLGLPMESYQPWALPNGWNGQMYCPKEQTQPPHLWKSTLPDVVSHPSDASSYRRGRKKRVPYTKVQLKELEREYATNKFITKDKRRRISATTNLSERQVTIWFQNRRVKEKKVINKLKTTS

SMILES | z-score [1] | z-score [2] | z-score [3] | composite z-score [4] | z-score [5] | z-score [6] | z-score [7] | z-score [8] | z-score [9] | composite z-score [10] | composite z-score [11] | composite z-score [12] | z-score [13] | z-score [14]
COc1ccc(COC(=O)NN=C2C[C@@H](O)[C@@H](O)[C@@H]3[C@@H]4C(=O)N(C5CCCCC5)C(=O)[C@@H]4CC[C@@H]23)cc1 | -0.578 | -1.29 (inactive) | -0.489 (inactive) | -1.39 (inactive) | -0.118 (inactive) | -0.286 (inactive) | -0.697 (inactive) | -0.437 (inactive) | -0.481 | 0.0225 | 0.524 (inactive) | 0.0499 | -1.07 | -4.36 (inactive)
C[C@@H](c1ccccc1)N1C(=O)[C@H]2[C@H]3[C@H](O)[C@H](O)CC(=NNC(=O)OCc4ccccc4)[C@@H]3CC[C@H]2C1=O | -0.289 | 0.862 (inactive) | -0.465 (inactive) | -0.594 (inactive) | -0.155 (inactive) | -0.396 (inactive) | 0.288 (inactive) | 0.476 (inactive) | -0.158 | -0.0749 | 0.101 (inactive) | 0.209 | 0.556 | 0.963 (inactive)
Cc1ccc(C(C)C)n1C(=O)OC(C)(C)C | -0.728 | -0.947 (inactive) | -1.46 (inactive) | -1.24 (inactive) | 1.01 (inactive) | -1.18 (inactive) | 0.32 (inactive) | -0.113 (inactive) | -1.65 | -0.0509 | -0.488 (inactive) | -0.0079 | 0.271 | 0.936 (inactive)
CC(=O)OC[C@H]1O[C@H](C#CCCc2ccccc2)C=C[C@@H]1OC(C)=O | -0.403 | -1.17 (inactive) | -0.841 (inactive) | -0.419 (inactive) | -0.0691 (inactive) | 0.702 (inactive) | 0.551 (inactive) | -0.406 (inactive) | -0.0728 | -0.105 | 0.22 (inactive) | 0.758 | 0.972 | -4.7 (inactive)
CCOC(=O)CCN1C(=O)[C@H]2[C@H]3[C@H](O)[C@H](O)CC(=NO[C@@H]4O[C@H](CO)[C@@H](O)[C@H](O)[C@H]4O)[C@@H]3CC[C@H]2C1=O | -0.901 | -1.4 (inactive) | -0.481 (inactive) | -0.451 (inactive) | 0.48 (inactive) | -0.445 (inactive) | 0.225 (inactive) | 0.79 (inactive) | -0.634 | -0.0125 | 0.557 (inactive) | 0.632 | 0.434 | 0.142 (inactive)
CCN1C(=O)[C@H]2[C@H]3[C@H](O)[C@H](O)CC(=NO[C@@H]4O[C@H](CO)[C@@H](O)[C@H](O)[C@H]4O)[C@H]3CC[C@H]2C1=O | -0.171 | -0.305 (inactive) | 0.298 (inactive) | -0.707 (inactive) | 0.519 (inactive) | -0.782 (inactive) | -0.18 (inactive) | -0.446 (inactive) | 0.064 | -0.11 | -0.0195 (inactive) | 0.263 | -0.0716 | -0.898 (inactive)
CCC1=NOC(CCC2CC(OC(=O)NCc3cccc4c3OCO4)CC3(CCCC(COC(=O)NCCc4ccc(Cl)cc4)O3)O2)C1 (centres undefined) | 0.22 | 0.519 (inactive) | -0.0555 (inactive) | -0.362 (inactive) | 0.52 (inactive) | 0.0088 (inactive) | 0.137 (inactive) | 0.377 (inactive) | 0.73 | -0.0476 | 0.214 (inactive) | 0.855 | -0.184 | -2.58 (inactive)
CC(=O)OC[C@H]1O[C@H](CC=NO[C@H](C)c2cn([C@@H]3COC[C@H]3O)nn2)C=C[C@@H]1OC(C)=O | -0.648 | -0.199 (inactive) | 0.134 (inactive) | -1.64 (inactive) | 0.441 (inactive) | -1.9 (inactive) | -0.716 (inactive) | -0.743 (inactive) | 0.0142 | -0.0447 | -0.205 (inactive) | 0.644 | -0.0896 | 0.928 (inactive)
COc1ccc(COC(=O)NN=C2C[C@@H](O)[C@@H](O)[C@@H]3[C@@H]4C(=O)N([C@@H](C)c5ccccc5)C(=O)[C@@H]4CC[C@H]23)cc1 | 0.453 | -0.111 (inactive) | 0.334 (inactive) | -0.308 (inactive) | 0.683 (inactive) | -0.677 (inactive) | -0.267 (inactive) | 0.197 (inactive) | 0.818 | 0.0193 | -0.153 (inactive) | -0.273 | -0.981 | -3.73 (inactive)
CCN1C(=O)[C@H]2[C@H]3[C@H](O)[C@H](O)CC(=NO[C@@H](C)c4cc(-c5c(C)cc(C)cc5C)no4)[C@@H]3CC[C@H]2C1=O | 0.0416 | -2.13 (inactive) | -0.69 (inactive) | -0.126 (inactive) | 0.0646 (inactive) | 0.0564 (inactive) | 0.767 (inactive) | 0.596 (inactive) | -0.835 | -0.102 | 0.359 (inactive) | 0.811 | 0.563 | -6.73 (inactive)
COc1cccc([C@H](O)Cn2cc(-c3ccc(CON=C(C)C)cc3)nn2)c1 | -0.262 | -0.377 (inactive) | -0.307 (inactive) | -0.217 (inactive) | 0.475 (inactive) | -0.47 (inactive) | 0.419 (inactive) | 0.291 (inactive) | -0.0501 | -0.167 | 0.218 (inactive) | -0.851 | -1.11 | -4.2 (inactive)
CCOC(=O)[C@H](Cc1ccccc1)NC(=O)CCC1CC(OC(=O)NCc2cccc3ccccc23)CC2(CCCC(COC(=O)NCCc3ccccc3OC)O2)O1 (some centres undefined) | 0.942 | -1.14 (inactive) | 0.179 (inactive) | -0.561 (inactive) | 0.86 (inactive) | 0.166 (inactive) | 0.122 (inactive) | 0.0971 (inactive) | 0.0498 | -0.194 | 0.248 (inactive) | 0.374 | -1.95 | -0.95 (inactive)
O=C1CCCC=C1C(O)COCc1ccccc1 (centres undefined) | -0.178 | -0.971 (inactive) | -0.155 (inactive) | 0.438 (inactive) | 0.402 (inactive) | 0.902 (inactive) | -0.227 (inactive) | -0.477 (inactive) | 0.13 | -0.02 | 0.253 (inactive) | 0.269 | -0.674 | -3.62 (inactive)
COC(=O)[C@H](C)NC(=O)CC=C[C@@H](C)[C@@H]1C=C[C@H](O)[C@@H](CO)O1 | -0.261 | 0.104 (inactive) | -0.543 (inactive) | -0.0763 (inactive) | 0.25 (inactive) | 0.253 (inactive) | 0.64 (inactive) | 0.384 (inactive) | -0.845 | 0.0623 | 0.672 (inactive) | 0.0241 | -1.66 | -0.56 (inactive)
CC(CCC(=O)OC[C@H]1O[C@H](C#Cc2ccccc2)C=C[C@@H]1Oc1ccc(C)cc1)=NO[C@H](C)c1cn([C@@H]2COC[C@H]2O)nn1 | -0.458 | -0.174 (inactive) | -1.7 (inactive) | -2.12 (inactive) | 1.12 (inactive) | -2.02 (inactive) | -0.698 (inactive) | -0.651 (inactive) | -0.474 | -0.0793 | 0.0435 (inactive) | -0.391 | -0.114 | -4.04 (inactive)
COc1ccc(COC(=O)NN=C2C[C@@H](O)[C@@H](O)[C@@H]3[C@@H]4C(=O)N([C@@H](C)c5ccccc5)C(=O)[C@@H]4CC[C@@H]23)cc1 | -0.295 | 0.501 (inactive) | -0.525 (inactive) | -0.194 (inactive) | -0.0363 (inactive) | -0.887 (inactive) | 0.0247 (inactive) | 0.528 (inactive) | -0.521 | -0.126 | -0.216 (inactive) | 0.0452 | -0.503 | -2.18 (inactive)
COC(=O)C1=C(C)N(Cc2ccccc2)C2=C3C(=O)OCC[C@@H]3[C@@](O)(C(=O)OC)C(=O)N2[C@@H]1c1ccccc1 | 1.11 | -0.319 (inactive) | -1.3 (inactive) | 0.524 (inactive) | -0.458 (inactive) | 0.681 (inactive) | 0.933 (inactive) | 0.575 (inactive) | -0.0018 | -0.0931 | 0.75 (inactive) | -0.189 | 0.964 | -0.987 (inactive)
O=C1C[C@H](c2ccccc2)[C@H](c2ccc(Br)cc2)O1 | -0.598 | -8.77 (active) | -0.118 (inactive) | -1.24 (inactive) | 0.605 (inactive) | -2.74 (inactive) | 0.358 (inactive) | -1.67 (inactive) | 0.0497 | -0.0438 | -0.112 (inactive) | -0.0581 | 0.467 | -0.403 (inactive)
CCOC(=O)[C@H](Cc1ccccc1)NC(=O)CCC1CC(OC(=O)NCc2ccc3c(c2)OCO3)CC2(CCCC(COC(=O)NCCCN3CCCC3=O)O2)O1 (some centres undefined) | 0.557 | -0.547 (inactive) | 0.913 (inactive) | -0.59 (inactive) | -0.801 (inactive) | -0.012 (inactive) | -0.131 (inactive) | 0.186 (inactive) | 1.36 | -0.124 | 0.112 (inactive) | 0.577 | -1.87 | -3.13 (inactive)
O=C1C=C[C@@H](O)[C@@H]2[C@@H]3C(=O)N(C4CCCCC4)C(=O)[C@@H]3CC[C@@H]12 | -0.295 | -1.28 (inactive) | -1.45 (inactive) | -0.168 (inactive) | -0.601 (inactive) | 0.246 (inactive) | -0.292 (inactive) | -0.191 (inactive) | -1.31 | -0.269 | 0.386 (inactive) | 0.178 | 0.307 | -0.431 (inactive)
COc1ccc(O[C@H]2C=C[C@@H](c3ccccc3)O[C@@H]2COC(=O)NCc2cccc3ccccc23)cc1 | -0.556 | 0.476 (inactive) | -0.079 (inactive) | -0.0459 (inactive) | 0.79 (inactive) | 0.846 (inactive) | -0.424 (inactive) | -0.257 (inactive) | 0.283 | -0.0448 | -0.318 (inactive) | 0.143 | -0.806 | 1.25 (inactive)
